Data as given in PubChem BioAssay (NCI).
Compounds without any hit were thinned out: in the full panel of roughly 79,000, 15% have a hit. Activity calls are given as the source filed them. No stated cut-off is given here; in the data, active means growth inhibition above about 70%; inactive means the rest.

Experiment: NCI Yeast Anticancer Drug Screen. Data for the sgs1 mgt1 strain (AID 161);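 further: 0% = growth of cultures given vehicle only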
Details: S. cerevisiae sgs1 mgt1 strain, at 50.0 µM, stronger effect = higher value
Description: Growth inhibition of yeast strains with defined genetic alterations is measured as a screen for potential anti-cancer activity. Selected strains with alterations in DNA damage repair or cell cycle control were exposed to compounds and growth inhibition was measured relative to vehicle treated controls. The strain used in this assay is sgs1 mgt1

| SMILES | growth inhibition |
| --- | --- |
| CNC1=C(N2CC2)C(=O)C(NC)=C(N2CC2)C1=O | 17.9% (inactive) |
| CN(C)CCNC(=O)c1ccc(N(CCCl)CCCl)c([N+](=O)[O-])c1[N+](=O)[O-] | 30.8% (inactive) |
| Nc1nc(=S)nc(N)[nH]1 | -7.9% (inactive) |
| NC(=O)Cc1ccccc1 | -6.55% (inactive) |
| C[CH2][Pb]([CH2]C)([CH2]C)[N]1C(=O)c2c(Cl)c(Cl)c(Cl)c(Cl)c2C1=O | 93.1% (active) |
| O=C(O)c1ccc([N+](=O)[O-])c([N+](=O)[O-])c1 | 32.9% (inactive) |
| O=C=Nc1ccc(Cl)cc1 | -8.3% (inactive) |
| Oc1ccccc1C1NCCc2[nH]cnc21 (stereo not given) | 14.4% (inactive) |
| Nc1nc(-c2cccc(S(=O)(=O)F)c2)cs1 | 55.5% (inactive) |
| CNc1ccccc1C(=O)O | 10.5% (inactive) |
| CCCCCCNC1C=CCC1 (stereo not given) | -10.9% (inactive) |
| CCCCCCCBr | 3.1% (inactive) |
| CP(=S)(c1ccccc1)P(C)(=S)c1ccccc1 (stereo not given) | -17.9% (inactive) |
| CCCCN(CCCC)CC(O)c1cc(Cl)c(Cl)cc1C (stereo not given) | 35.1% (inactive) |
| ClCCN(CCCl)CC(Cl)COc1cccc2ccccc12 (stereo not given) | 31.5% (inactive) |
| CN1C2CCC1CC(OC(=O)/C=C\c1ccccc1)C2 (stereo not given) | -5.45% (inactive) |
| C=CCC1(O)CCC2C3CCC4=CC(=O)CCC4=C3C=CC21CC (stereo not given) | 20.4% (inactive) |
| COc1ccc(N2CC=C(c3ccccc3)OP2(=O)N(CCCl)CCCl)cc1 (stereo not given) | -3.45% (inactive) |
| C(=C\c1cccs1)/CN1CCC2CCC(C2)C1 (stereo not given) | 2.1% (inactive) |
| O[As](O)O.S=C(S)c1ccccc1S | 18.7% (inactive) |

| SMILES | growth inhibition |
| --- | --- |
| O=[As]c1ccc2c(c1)NC(O)=CO2 (stereo not given) | 20.7% (inactive) |
| CC(=O)OC1CCC2(C)C(CCC3C2CCC2(C)C3CC(CC(=O)O)C2OC(C)=O)C1 (stereo not given) | 7.3% (inactive) |
| Nc1nc(N)c(N=Nc2ccc([As](=O)(O)O)c(O)c2)c(N)n1 | -36% (inactive) |
| c1cc[c]([Hg][S]c2nc3ccccc3s2)cc1 | -6.05% (inactive) |
| CCCCN(CCCC)C(=O)C1C=C2c3cccc4[nH]cc(c34)CC2N(C)C1 (stereo not given) | -11.2% (inactive) |
| CC(=O)c1ccccc1N=Nc1ccc(N(CCCl)CCCl)cc1C | 12.9% (inactive) |
| COc1ccc(CCN)c(OC)c1 | -3.5% (inactive) |
| Nc1ccc([As](=O)(O)O)cc1C(=O)O | -6.7% (inactive) |
| CC(C)(C)c1cc2c(=O)o[s+]3oc(=O)c(c1)c23 | 6.75% (inactive) |
| CCCCCCCCCCCCCCCC(=O)OCC(C[As](=O)(O)O)OC(=O)CCCCCCCCCCCCCCC (stereo not given) | -15.1% (inactive) |
| C1CN1[PH+](N1CC1)N1CC1.[C-]#[O+].[C-]#[O+].[C-]#[O+].[C-]#[O+].[C-]#[O+].[W] | -21% (inactive) |
| CN(C)C(=O)Oc1cc(O)cc([N+](=O)[O-])c1 | -10.8% (inactive) |
| CC(Nc1c([N+](=O)[O-])ccc(C(=O)NCCN(C)C)c1[N+](=O)[O-])C(=O)Nc1ccc(N(CCCl)CCCl)cc1 (stereo not given) | 0.75% (inactive) |
| O=c1[nH]c(=O)c2[nH]c(N=Nc3ccc(N(CCCl)CCCl)cc3)nc2[nH]1 | 34.6% (inactive) |
| CC1CCC2C(C)C(=O)OC3OC4(C)CCC1C32OO4 (stereo not given) | -8.05% (inactive) |
| O=N[O-].[Co].[NH-]CC[NH-].[NH-]CC[NH-].[NH2-] | -6.25% (inactive) |
| CC(SC(C)C(=O)N/N=C/c1ccc(N(CCCl)CCCl)cc1)C(=O)N/N=C\c1ccc(N(CCCl)CCCl)cc1 (stereo not given) | -6.05% (inactive) |
| CCOc1cc(CCNC)c2c(ccc3ccc(OC)c(O)c32)c1OC | 4.75% (inactive) |
| CC1=CC23C(COC(=O)C24CO4)C(C(=O)O)=CC3C1C (stereo not given) | -13.3% (inactive) |
| CCCCCC(C)C1C(=O)NC(=O)NC1=O (stereo not given) | 2.65% (inactive) |
